# Source: PubChem (several laboratories)
# EP2 modulator = EP2 receptor (human) modulation | EP2-expressing cells, cAMP HTRF FRET, PGE2 co-stimulation | induction, % at 25 µM | actives 0.83% (n = 260,000) | AID 940;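 active = compounds whose cAMP rise, as percent of the full-agonist control response, exceeds 60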;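 also: rat C6 glioma line stably carrying human EP2 under a CMV promoter; the protocol text gives 20 µM as final concentration; 100% = response of wells given 1 µM PGE2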
# Target sequence (P43116 whole entry, looked up): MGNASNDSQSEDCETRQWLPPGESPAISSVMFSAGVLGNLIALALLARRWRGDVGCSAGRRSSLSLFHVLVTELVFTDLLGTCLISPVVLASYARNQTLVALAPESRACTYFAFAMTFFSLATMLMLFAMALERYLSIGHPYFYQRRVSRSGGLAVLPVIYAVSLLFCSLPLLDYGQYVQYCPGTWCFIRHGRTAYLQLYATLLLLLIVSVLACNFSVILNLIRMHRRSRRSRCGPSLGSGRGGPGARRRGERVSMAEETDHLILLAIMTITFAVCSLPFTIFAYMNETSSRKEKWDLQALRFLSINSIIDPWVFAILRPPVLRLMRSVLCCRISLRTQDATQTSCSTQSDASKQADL
# EP2 antag = inhibitors of human EP2 prostaglandin E2 receptor; inhibition, % at 25 µM; actives 0.52% (n = 260,000); C6 glioma cells expressing human EP2, cAMP TR-FRET; cells stimulated with saturating PGE2; AID 1422;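 active = percent inhibition above 40 after rounding to a whole number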;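 also: rat C6 glioma host cells with rolipram phosphodiesterase inhibitor present; the protocol text gives 20 µM as final concentration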
# Cl transport mod = KCC2 (human) Cl- transport modulation | Q9H2X9 | KCC2 cells, thallium flux FluoZin-2 fluorescence | B-score of Tl+ flux slope (higher = more flux/activation; lower = inhibition) at 10 µM | actives 2.2% (n = 190,000) | AID 1456;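 active = thallium flux slope and its plate-corrected score both differing from the plate sample mean at a set confidence after two filtering rounds, in either direction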;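 also: slope of fluorescence scaled to starting intensity during 10 to 20 s after thallium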
# S1P3 antag = S1P3 (human) receptor antagonism | Q99500 | inhibition, % at 4.98 µM | actives 0.27% (n = 170,000) | CHO S1P3 NFAT-BLA reporter, FRET fluorescence, antagonist mode | AID 485;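 active = inhibition above the plate cutoff, the mean inhibition of test wells on that plate plus 3 SD, cut at about 28% in these data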;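 also: cells challenged with S1P at its EC80 of 0.8 µM; blue over green emission ratio from cleaved BLA substrate after 4 h stimulation; 0% = S1P-stimulated wells and 100% = unstimulated DMSO-only wells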
# Target sequence (Q99500 whole entry, looked up): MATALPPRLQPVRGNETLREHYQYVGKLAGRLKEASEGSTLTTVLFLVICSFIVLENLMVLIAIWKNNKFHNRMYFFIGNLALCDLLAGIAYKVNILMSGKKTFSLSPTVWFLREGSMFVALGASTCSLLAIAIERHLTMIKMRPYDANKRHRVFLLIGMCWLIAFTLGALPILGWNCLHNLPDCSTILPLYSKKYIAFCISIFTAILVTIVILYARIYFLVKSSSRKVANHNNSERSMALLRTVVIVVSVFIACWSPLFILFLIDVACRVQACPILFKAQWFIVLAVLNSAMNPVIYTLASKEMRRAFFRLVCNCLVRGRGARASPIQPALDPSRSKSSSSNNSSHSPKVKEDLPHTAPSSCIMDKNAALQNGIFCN
# KCC2 secondary = KCC2 (human) modulation, secondary assay; normalised thallium flux (F/F0 slope) at 10 µM; shares compounds with Cl transport mod; actives 15% (n = 3,700); HEK293-KCC2, thallium flux, FluoZin2 fluorescence; active compounds read high;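 active = thallium flux slope above the same plate's solvent-only control mean plus 3 SD; inconclusive = the two replicate wells disagree; inactive = no significant difference from solvent-only control wells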
# KCC2 bumet counter = bumetanide-insensitive thallium flux in KCC2 cells with ouabain, counter-screen. shares compounds with Cl transport mod. HEK293-KCC2 + bumetanide/ouabain, thallium flux FluoZin2; active compounds read high. normalized thallium flux at 10 µM. actives 49% (n = 3,700);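 active = thallium entry rate above the same plate's blocked-transporter control wells by more than 3 SD; inconclusive = the two repeat wells disagree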;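 also: raw slope of fluorescence over initial fluorescence between 10 and 20 s after thallium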
# KCC2 secondary2 = confirmation of human KCC2 transport modulators. shares compounds with Cl transport mod. HEK293-KCC2, thallium flux FluoZin2 fluorescence; actives lie on both sides; F/F0 rise rate, 10–20 s post-thallium. actives 23% (n = 3,700). AID 1715. normalized thallium flux at 10 µM;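 active = thallium flux slope more than 3 SD above or below the plate's solvent-only control mean, mostly below; inconclusive = the two repeat wells disagreed; inactive = no significant shift from solvent-only controls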;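 also: raw slope with 0.1% DMSO as baseline and bumetanide as block control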
# HEK counter1 = counter-screen for KCC2 modulators: effect in parental HEK293 cells. thallium flux rate (normalised fluorescence) at 10 µM. shares compounds with Cl transport mod. actives 46% (n = 3,700). thallium flux FluoZin2, ouabain; baseline-ratio fluorescence slope, 10–20 s after thallium;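 active = thallium flux rate significantly above the same plate's solvent-only control wells, beyond their mean plus 3 SD; inconclusive = the two replicate wells gave conflicting results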
# KCC2 ouabain = confirmation of human KCC2 modulators with ouabain; shares compounds with Cl transport mod; HEK293-KCC2, thallium flux FluoZin2 fluorescence; bidirectional: low = inhibitor, high = activator; raw Tl+ flux slope (below DMSO = inhibition, above = activation) at 10 µM; actives 48% (n = 3,700);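 active = thallium flux slope beyond 3 SD from same-plate DMSO control mean in most replicates, usually higher, sometimes lower; inconclusive = repeat tests gave conflicting results; inactive = no significant difference from controls in most replicates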;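 also: slope of initial-normalized fluorescence between seconds 10 and 20 after thallium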
# HEK293 Tl flux2 = parental HEK flux effect, counter-screen 2; actives 33% (n = 3,700); shares compounds with Cl transport mod; HEK293 parental, thallium flux FluoZin-2 fluorescence slope; thallium flux slope at 10 µM;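 active = thallium flux slope above the same plate's solvent-control mean plus 3 SD in both duplicate wells; inconclusive = duplicate wells that disagreed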;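 also: run without ouabain in cells lacking the KCC2 cotransporter; slope of fluorescence scaled to its starting value between 10 and 20 s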
# * hit, by the source's call; ? = inconclusive; . = no result given. Sampled rows, rich in hits. Any-hit rate of the full collection: about 3.1%.
SMILES,EP2 modulator,EP2 antag,Cl transport mod,S1P3 antag,KCC2 secondary,KCC2 bumet counter,KCC2 secondary2,HEK counter1,KCC2 ouabain,HEK293 Tl flux2
Cc1cccc(NC(=O)CSc2nnc(-c3cccnc3)n2C)c1,-4,4,.,.,.,.,.,.,.,.
CC(C)(O)C(=O)N=Nc1c(O)[nH]c2ccccc12,4,20,0.48,-27,.,.,.,.,.,.
O=C(c1ccc2c(c1)OCCO2)N1CCC(n2nnc(-c3ccc(F)cc3)n2)CC1,-102,.,.,.,.,.,.,.,.,.
Cc1ccc(-c2nn3c(C)nnc3c3ccccc23)cc1S(=O)(=O)NCCN1CCOCC1,15,2,-0.79,.,.,.,.,.,.,.
O=C1c2oc3ccc(F)cc3c(=O)c2C(c2ccc(F)cc2)N1CCCN1CCOCC1 (configuration not stated),.,9,0.23,-10,.,.,.,.,.,.
COc1cc(/C=N/N(C)c2ccccc2)ccc1O,-15,6,-4.1*,.,0.006,0.0047,0.025*,0.0069,?,0.01
Cn1c(CNc2nc3ccccc3n2C)nc2ccccc21,17,7,1.1,8,.,.,.,.,.,.
NC(=O)C1CCN(C(=S)NCCc2ccccc2)CC1,-12,2,4.6*,-16,0.0065,0.0052,0.033,0.009,0.021,0.012
COc1ccc(/C=C/C(=O)NC(=S)NNC(=O)c2c(-c3ccccc3)noc2C)cc1,3,8,7.1*,-8,0.013*,0.037*,0.033,0.018*,?,0.012*
COCCNC(=O)C(OC(=O)c1cc2sc(C)cc2n1C)c1ccncc1 (configuration not stated),-48,8,.,.,.,.,.,.,.,.
CC1(C(=O)NCc2nc(-c3ccccc3)no2)CC(c2ccccc2)=NO1 (configuration not stated),-48,4,.,.,.,.,.,.,.,.
CCOc1ccc(OCc2ccc(C(=O)N/N=C(\C)c3ccccn3)cc2)cc1,-39,2,9*,-14,0.011,0.024*,0.031,0.029*,0.03*,?
O=C1NC(c2ccc(F)cc2)C(C(=O)c2cccs2)=C1O (configuration not stated),4,24,.,.,.,.,.,.,.,.
COc1cc2nc(=S)n3[nH]c(COc4ccccc4C)nc3c2cc1OC,8,5,-9.2*,-3,0.0088,0.0059,0.029,0.0061*,0.01*,?
CCCc1cc(C(=O)NCCN2CCC(O)(c3ccc(C)cc3)CC2)n[nH]1,-16,13,.,.,.,.,.,.,.,.
O=C(CCn1c(=O)oc2ccccc21)N1CCc2ccccc21,17,11,.,-7,0.0077,0.0065,0.028,0.0068,?,0.0095
O=C(CCCn1c(=S)[nH]c2cc3c(cc2c1=O)OCO3)N1CCN(c2ccccc2F)CC1,-13,7,-0.67,.,.,.,.,.,.,.
COc1ccc(C(=O)NC(=S)N2CCCc3ccccc32)cc1OC,-39,6,5.3*,-16,0.011,0.023*,0.033,0.012*,?,0.012*
CCOc1ccc(NS(=O)(=O)c2ccc(NS(=O)(=O)c3ccccc3)cc2)cc1,6,3,.,.,0.0079,0.0063,0.03,0.0074,?,0.011
O=C1C2Sc3[nH]c(=O)sc3C(c3ccccc3)C2C(=O)N1c1ccccc1 (configuration not stated),-5,17,-12*,.,?,0.0052,0.017*,0.0087,?,0.011
CC(=O)Oc1c(-c2ccco2)oc2ccccc2c1=O,-19,11,40*,2,0.045*,0.071*,0.057*,0.057*,0.056*,0.056*
Cc1ccccc1OCC(=O)NC(=S)Nc1ccc2c3c(cccc13)CC2,19,14,-0.47,.,.,.,.,.,.,.
O=C(N/N=C/c1ccc(-c2cccc(C(F)(F)F)c2)o1)c1cccc(F)c1,-13,16,12*,.,0.0086,0.016*,0.033,0.012*,?,0.01
Cc1ccc(NC(=O)CSc2nc3c(C)cc(C)cc3cc2C#N)c(C)c1,-6,3,.,.,.,.,.,.,.,.
COc1ccc(OC)c(C2CC(c3c(-c4ccccc4)c4cc(Cl)ccc4[nH]c3=O)=NO2)c1 (configuration not stated),56,27,.,.,.,.,.,.,.,.
SMILES,EP2 modulator,EP2 antag,Cl transport mod,S1P3 antag,KCC2 secondary,KCC2 bumet counter,KCC2 secondary2,HEK counter1,KCC2 ouabain,HEK293 Tl flux2
Cc1ccc(/C=C/C(=O)C2C(=O)c3ccccc3C2=O)cc1,-11,21,.,.,0.0059,0.067*,0.063*,0.092*,0.072*,0.054*
COc1cccc(CN(CCCn2ccnc2)Cc2ccccc2F)c1,33,9,.,.,.,.,.,.,.,.
COc1cccc(C(=O)Nc2ccc3c(c2)OCCO3)c1OC,-35,9,.,.,.,.,.,.,.,.
Cc1ccc(/C(O)=C/C(=O)C(=O)NC23CC4CC(CC(C4)C2)C3)cc1,-19,10,86*,-10,0.01,0.075*,0.038,?,0.055*,0.02*
CC(C)(C)NC(=O)C(=O)NNC(=O)c1ccccc1,26,.,3.7*,.,0.019*,0.034*,0.035,0.017*,0.029,0.012*
O=C(NN1C(=O)/C(=C/C=C/c2ccco2)SC1=S)c1ccccc1O,-17,25,-3.3*,0,0.0056,?,0.023*,0.0073,?,0.011
O=C(OCc1ccccc1)c1cccc(-c2nnn(Cc3ccccc3)n2)c1,48,17,0.88,.,.,.,.,.,.,.
O=C(OCC#Cc1c(COC(=O)c2ccccc2)nnn1Cc1ccccc1)c1ccccc1,10,5,1.8*,.,0.007,0.004,0.028,0.0073,0.018,0.01
CC(C)Cn1c(=S)[nH]c2ccccc2c1=O,-28,3,64*,6,0.0099*,0.12*,0.086*,0.086*,0.092*,0.085*
COc1ccc(N2CCN(C(=O)CN(c3ccccc3C)S(C)(=O)=O)CC2)cc1,-5,11,.,.,.,.,.,.,.,.
CCc1ccccc1NC(=S)NNC(=O)c1ccccc1Cl,10,10,3.2*,3,0.017,0.012*,0.03,0.011*,0.019,0.014*
COc1ccc(NC(=O)C2CC(=O)N(c3cccc(Cl)c3)C2)cc1 (configuration not stated),-20,10,.,.,.,.,.,.,.,.
CCc1cc(=O)[nH]c(NC2CCN(C(=O)c3ccc4c(c3)OCO4)CC2)n1,-9,6,.,.,.,.,.,.,.,.
CN1c2ccccc2Oc2nnc(N3CCN(Cc4ccccc4)CC3)cc21,-49,7,-4*,-10,0.0053,?,0.021*,0.0065,?,0.011
Cc1ccc(C(=O)Nc2nc(=O)n(C(=O)CC(C)C)s2)cc1,0,23,-2.2,.,.,.,.,.,.,.
CC(=O)NCCOc1nc(N(C)C)nc(N2CCOCC2)n1,24,9,0.65,-38,.,.,.,.,.,.
